Where a chain is given by its changes, count along the chain named.
Legend:
Assay in all cases: PBM; 200 nM protein, PBS
Settings in all cases: dsDNA, one strand shown
[1] = target: ALX1 (Homo sapiens, UniProt Q15699 118-204, L144V)
[2] = target: ALX1 (Homo sapiens, UniProt Q15699 118-204, L144R)
[3] = target: ALX1 (Homo sapiens, UniProt Q15699 118-204)
[4] = target: ALX3 (Homo sapiens, UniProt O95076 139-225, N203Q)
[5] = target: HOXD13 (Homo sapiens, UniProt P35453 263-343, T313R)
[6] = target: HOXD13 (Homo sapiens, UniProt P35453 263-343)
[7] = target: ALX3 (Homo sapiens, UniProt O95076 139-225)
[8] = target: ALX3 (Homo sapiens, UniProt O95076 139-225, L168Q)
[9] = target: HOXD13 (Homo sapiens, UniProt P35453 263-343, T313A)
[10] = target: ALX3 (Homo sapiens, UniProt O95076 139-225, L168V)
[11] = target: ALX3 (Homo sapiens, UniProt O95076 139-225, N203S)
[12] = target: T1, PAX4 (Homo sapiens, UniProt O43316 9-242, F177V)
T1 sequence: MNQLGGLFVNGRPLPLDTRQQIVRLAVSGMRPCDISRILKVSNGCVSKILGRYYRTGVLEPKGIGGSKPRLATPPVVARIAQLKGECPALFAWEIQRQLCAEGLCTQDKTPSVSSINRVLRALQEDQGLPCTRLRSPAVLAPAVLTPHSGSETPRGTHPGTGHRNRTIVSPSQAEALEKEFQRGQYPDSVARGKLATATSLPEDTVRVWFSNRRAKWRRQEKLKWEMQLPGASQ

[13] = target: T2, PAX4 (Homo sapiens, UniProt O43316 9-242, R227W)
T2 sequence: T1 sequence with V169F, R219W

ALX3 (Homo sapiens, UniProt O95076 139-225, L168V), sequence (O95076 139-225 L168V): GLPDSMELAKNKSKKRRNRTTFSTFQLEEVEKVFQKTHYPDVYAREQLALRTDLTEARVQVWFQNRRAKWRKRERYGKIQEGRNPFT
ALX3 (Homo sapiens, UniProt O95076 139-225), sequence (O95076 139-225): as the sequence (O95076 139-225 L168V) above, with V30L counted along it
ALX3 (Homo sapiens, UniProt O95076 139-225, N203S), sequence (O95076 139-225 N203S): as the sequence (O95076 139-225 L168V) above, with V30L, N65S counted along it
ALX3 (Homo sapiens, UniProt O95076 139-225, N203Q), sequence (O95076 139-225 N203Q): as the sequence (O95076 139-225 L168V) above, with V30L, N65Q counted along it
ALX1 (Homo sapiens, UniProt Q15699 118-204, L144R), sequence (Q15699 118-204 L144R): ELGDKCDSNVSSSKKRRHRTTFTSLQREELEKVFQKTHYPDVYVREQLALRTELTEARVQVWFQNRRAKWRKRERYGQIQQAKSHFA
ALX1 (Homo sapiens, UniProt Q15699 118-204), sequence (Q15699 118-204): as the sequence (Q15699 118-204 L144R) above, with R27L counted along it
ALX1 (Homo sapiens, UniProt Q15699 118-204, L144V), sequence (Q15699 118-204 L144V): as the sequence (Q15699 118-204 L144R) above, with R27V counted along it
ALX3 (Homo sapiens, UniProt O95076 139-225, L168Q), sequence (O95076 139-225 L168Q): as the sequence (O95076 139-225 L168V) above, with V30Q counted along it
HOXD13 (Homo sapiens, UniProt P35453 263-343, T313A), sequence (P35453 263-343 T313A): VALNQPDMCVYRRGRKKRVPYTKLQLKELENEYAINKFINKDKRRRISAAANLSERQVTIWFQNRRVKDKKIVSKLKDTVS
HOXD13 (Homo sapiens, UniProt P35453 263-343, T313R), sequence (P35453 263-343 T313R): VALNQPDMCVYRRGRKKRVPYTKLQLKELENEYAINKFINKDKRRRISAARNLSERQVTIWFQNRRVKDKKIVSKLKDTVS
HOXD13 (Homo sapiens, UniProt P35453 263-343), sequence (P35453 263-343): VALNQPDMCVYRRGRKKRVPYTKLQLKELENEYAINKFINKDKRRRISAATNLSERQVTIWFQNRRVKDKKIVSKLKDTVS

With CAACGGAG the binding signal [1] was 6.43 upbm affinity estimate (log intensity, higher = more binding, comparable within an allelic series), the binding signal [2] was 6.49 upbm affinity estimate (log intensity, higher = more binding, comparable within an allelic series) and the binding signal [3] was 6.47 upbm affinity estimate (log intensity, higher = more binding, comparable within an allelic series).

AGCCTTCG was tested, and the binding signal [1] was 6.33 upbm affinity estimate (log intensity, higher = more binding, comparable within an allelic series), the binding signal [2] was 6.46 upbm affinity estimate (log intensity, higher = more binding, comparable within an allelic series) and the binding signal [3] was 6.29 upbm affinity estimate (log intensity, higher = more binding, comparable within an allelic series).

With AATCCACA the binding signal [1] was 8.17 upbm affinity estimate (log intensity, higher = more binding, comparable within an allelic series) and the binding signal [3] was 8.4 upbm affinity estimate (log intensity, higher = more binding, comparable within an allelic series).

With CCACAGGG the binding signal [4] was 7.75 upbm affinity estimate (log intensity, higher = more binding, comparable within an allelic series), the binding signal [5] was 9.71 upbm affinity estimate (log intensity, higher = more binding, comparable within an allelic series) and the binding signal [6] was 9.49 upbm affinity estimate (log intensity, higher = more binding, comparable within an allelic series). The binding signal [7] was 7.62 upbm affinity estimate (log intensity, higher = more binding, comparable within an allelic series), the binding signal [8] was 7.81 upbm affinity estimate (log intensity, higher = more binding, comparable within an allelic series) and the binding signal [9] was 9.58 upbm affinity estimate (log intensity, higher = more binding, comparable within an allelic series). The binding signal [10] was 7.81 upbm affinity estimate (log intensity, higher = more binding, comparable within an allelic series) and the binding signal [11] was 7.73 upbm affinity estimate (log intensity, higher = more binding, comparable within an allelic series).

In the case of AGTTAGCC, the binding signal [1] was 7.87 upbm affinity estimate (log intensity, higher = more binding, comparable within an allelic series), the binding signal [2] was 7.7 upbm affinity estimate (log intensity, higher = more binding, comparable within an allelic series) and the binding signal [3] was 8.29 upbm affinity estimate (log intensity, higher = more binding, comparable within an allelic series).

In the case of GTAGGTAA, the binding signal [1] was 8.26 upbm affinity estimate (log intensity, higher = more binding, comparable within an allelic series) and the binding signal [3] was 8.54 upbm affinity estimate (log intensity, higher = more binding, comparable within an allelic series).

ATATTATA was tested, and the binding signal [4] was 8.63 upbm affinity estimate (log intensity, higher = more binding, comparable within an allelic series), the binding signal [12] was 10.7 upbm affinity estimate (log intensity, higher = more binding, comparable within an allelic series) and the binding signal [13] was 10.9 upbm affinity estimate (log intensity, higher = more binding, comparable within an allelic series). The binding signal [11] was 8.69 upbm affinity estimate (log intensity, higher = more binding, comparable within an allelic series).

For CCCGAGAG, the binding signal [4] was 7.84 upbm affinity estimate (log intensity, higher = more binding, comparable within an allelic series), the binding signal [7] was 7.81 upbm affinity estimate (log intensity, higher = more binding, comparable within an allelic series) and the binding signal [8] was 7.74 upbm affinity estimate (log intensity, higher = more binding, comparable within an allelic series). The binding signal [10] was 7.83 upbm affinity estimate (log intensity, higher = more binding, comparable within an allelic series) and the binding signal [11] was 7.85 upbm affinity estimate (log intensity, higher = more binding, comparable within an allelic series).

For AATATTCG, the binding signal [4] was 8.28 upbm affinity estimate (log intensity, higher = more binding, comparable within an allelic series) and the binding signal [7] was 9.33 upbm affinity estimate (log intensity, higher = more binding, comparable within an allelic series).

For GCGCGAGC, the binding signal [4] was 7.77 upbm affinity estimate (log intensity, higher = more binding, comparable within an allelic series), the binding signal [7] was 7.84 upbm affinity estimate (log intensity, higher = more binding, comparable within an allelic series) and the binding signal [8] was 7.77 upbm affinity estimate (log intensity, higher = more binding, comparable within an allelic series). For the same sequence, the binding signal [10] was 7.76 upbm affinity estimate (log intensity, higher = more binding, comparable within an allelic series) and the binding signal [11] was 7.83 upbm affinity estimate (log intensity, higher = more binding, comparable within an allelic series).

AGCGGGAC was tested, and the binding signal [4] was 7.69 upbm affinity estimate (log intensity, higher = more binding, comparable within an allelic series), the binding signal [7] was 7.54 upbm affinity estimate (log intensity, higher = more binding, comparable within an allelic series) and the binding signal [8] was 7.62 upbm affinity estimate (log intensity, higher = more binding, comparable within an allelic series). For the same sequence, the binding signal [10] was 7.69 upbm affinity estimate (log intensity, higher = more binding, comparable within an allelic series) and the binding signal [11] was 7.73 upbm affinity estimate (log intensity, higher = more binding, comparable within an allelic series).

ACCAGCGG was tested, and the binding signal [4] was 7.79 upbm affinity estimate (log intensity, higher = more binding, comparable within an allelic series), the binding signal [7] was 7.56 upbm affinity estimate (log intensity, higher = more binding, comparable within an allelic series) and the binding signal [8] was 7.79 upbm affinity estimate (log intensity, higher = more binding, comparable within an allelic series). The binding signal [10] was 7.78 upbm affinity estimate (log intensity, higher = more binding, comparable within an allelic series) and the binding signal [11] was 7.78 upbm affinity estimate (log intensity, higher = more binding, comparable within an allelic series).

For ACCGGTTA, the binding signal [4] was 8.13 upbm affinity estimate (log intensity, higher = more binding, comparable within an allelic series), the binding signal [7] was 9.46 upbm affinity estimate (log intensity, higher = more binding, comparable within an allelic series) and the binding signal [8] was 8.24 upbm affinity estimate (log intensity, higher = more binding, comparable within an allelic series). For the same sequence, the binding signal [10] was 8.11 upbm affinity estimate (log intensity, higher = more binding, comparable within an allelic series) and the binding signal [11] was 8.2 upbm affinity estimate (log intensity, higher = more binding, comparable within an allelic series).
